# D1 antag: Antagonist of Human D 1 Dopamine Receptor: qHTS. HEK293 TREx D1 cells, calcium flux, dopamine EC80; hits give low values. activity change, negative = inhibition, % at 10 µM. actives 3.2% (n = 360,000). D(1A) dopamine receptor (Homo sapiens), P21728. AID 504652, 2011; in the data active means activity change below about -30%; further: on the % scale 0 is the no-effect control and ±100 the full control effect
#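 Compound effects on dopamine-evoked calcium signalling were measured in tetracycline-induced HEK293 Trex D1 cells. Dopamine at EC80 followed a 180 s compound pre-read, and fluorescence was tracked kinetically for 180 s more.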
# D1 ag: Allosteric Agonists of the Human D1 Dopamine Receptor: qHTS; D(1A) dopamine receptor (Homo sapiens), P21728; HEK293 T-REx D1 cells, calcium flux, agonist mode; activation, % at 2 µM; actives 1% (n = 360,000); in the data active means activation above about 30%; further: 0% is about no effect
#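 Tetracycline-induced HEK293 TREx D1 cells, force-coupled to calcium signalling, were dye-loaded with a no-wash calcium kit. Compound was pin-added after a 10 s baseline. Fluorescence was read kinetically at 1 cycle/s for 180 s, with calcium rises flagged as agonism.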
# D3 antag: qHTS of D3 Dopamine Receptor Antagonist: qHTS; D3R cells, DiscoveRx beta-arrestin luminescence, antagonist mode; hits give low values; max response, negative = inhibition, %; actives 2.5% (n = 360,000); in the data active means max response below about -50%; inconclusive means no clear call, values can overlap the other calls; further: on the % scale 0 is the no-effect control and ±100 the full control effect
# Target sequence (P35462 whole entry, looked up): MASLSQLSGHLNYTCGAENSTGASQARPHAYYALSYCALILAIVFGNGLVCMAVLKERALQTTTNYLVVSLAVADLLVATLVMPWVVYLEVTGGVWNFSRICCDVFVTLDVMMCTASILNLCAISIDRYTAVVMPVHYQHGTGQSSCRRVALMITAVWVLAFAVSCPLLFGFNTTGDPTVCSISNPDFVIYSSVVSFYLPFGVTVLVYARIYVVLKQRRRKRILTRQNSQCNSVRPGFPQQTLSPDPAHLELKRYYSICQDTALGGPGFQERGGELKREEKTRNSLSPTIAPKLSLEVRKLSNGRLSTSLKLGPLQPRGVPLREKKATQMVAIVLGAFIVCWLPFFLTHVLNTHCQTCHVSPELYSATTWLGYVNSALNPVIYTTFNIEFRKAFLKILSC
#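 Cells expressing the human receptor were seeded at 1500 cells/well, incubated overnight at 37 degrees C in 5% CO2, then exposed to library compounds with dopamine controls for 90 minutes at 37 degrees C before luminescent detection.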
# D1 potentiator: Potentiators of Human D1 Dopamine Receptor: qHTS; AID 504651, 2011; actives 0.036% (n = 360,000); HEK293 TREx D1 cells, calcium flux, dopamine EC20 potentiation; potentiation, % at 10 µM; in the data active means potentiation above about 30%; further: 0% is about no effect
# D3 ag: qHTS of D3 Dopamine Receptor Agonist: qHTS; D(3) dopamine receptor (Homo sapiens), P35462; D3R DiscoveRx beta-arrestin cells, luminescence, 90 min; max activation, %; actives 0.58% (n = 410,000); in the data active means max activation above about 30%; further: 0% is about no effect
#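 Cells at 1500/well, incubated overnight, then treated with pinned compounds (dopamine as control) for 90 min at 37 degrees C. DiscoveRx reagent added for 30 - 60 minutes at room temperature; luminescence read.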
# Starred values were filed as active, the others as inactive; ? = inconclusive; / = not tested or not shown. A selection: hits, their analogues and other compounds. The true share with any hit is near 6%.
SMILES,D1 antag,D1 ag,D3 antag,D1 potentiator,D3 ag
Cc1ccc(Cl)cc1-n1c(CCC(=O)O)ccc1-c1cccs1,-3,-1,/,-1,0
O=C(Nc1ccc(F)cc1F)c1cc2nc3c(c(C(F)(F)F)n2n1)CCCC3,-33*,0,8,-4,23
O=C(NNC(=O)c1ccc2c(=O)n3c(nc2c1)CCC3)c1cccc(Cl)c1,-32*,-3,-5,-7,-9
O=C(CCCc1cccs1)N1CCN(S(=O)(=O)c2ccccc2Br)CC1,-31*,1,-2,-12,-1
CCCn1ccc2c(OCC(=O)Nc3ccccc3C(=O)OCC)cccc2c1=O,/,4,/,3,10
O=C(Nc1ccc(F)cc1)[C@H](CSCc1ccccc1)N1Cc2ccccc2C1=O,4,4,/,-2,1
Cc1ccc(C(=S)N2CCN(Cc3ccccc3)CC2)cc1,/,-1,-71*,-6,-26
O=C(CCNS(=O)(=O)c1ccc(Br)s1)NC1CCCC1,-8,3,-103*,-5,-3
Cc1nnsc1NC(=O)OCc1ccc(Cl)cc1Cl,-33*,13,18,-7,2
O=C(NCc1cccnc1)C(=O)NCC(c1ccco1)N1CCN(c2ccccc2F)CC1 (configuration not stated),-16,18,22,0,51*
Cc1cccc(Cn2c(C)c(CNC3CCCCCC3)c(C(=O)O)c2C)c1,-4,1,/,0,-16
CCc1nnc(NS(=O)(=O)c2ccc(NCc3cc(Cl)ccc3O)cc2)s1,7,1,14,-4,1
CC(=O)Nc1ccc(Nc2nc(C)c([N+](=O)[O-])c(N(C)c3ccccc3)n2)cc1,-32*,6,6,-11,-3
COc1cc(OC)c(NC(=O)c2c(N3CCCC3=O)c3cc(C)ccc3n2C)cc1Cl,-88*,-2,/,-4,9
Cc1cccc(N2CCN(C(=O)/C=C/c3cccs3)CC2)c1C,-42*,8,3,-7,43*
COc1ccc(C)cc1NC(=O)c1nnn(-c2c(C)cccc2C)c1C,6,-1,/,-2,0
CC(=O)N1CCCc2cc(S(=O)(=O)N3CCCC(C(=O)NCc4ccc(C)cc4)C3)ccc21 (configuration not stated),-29,16,4,-11,-2
Cc1ccc(S(=O)(=O)/N=C2\C=C(NS(=O)(=O)c3ccccc3)C(=O)c3ccccc32)c(C)c1,/,/,?,/,-23
CC(CN1CCCCC1)OC(=O)/C=C/c1ccccc1 (configuration not stated),5,3,-61*,3,-28
CS(=O)(=O)c1ccc(S(=O)CC(=O)Oc2ccc(Cl)cc2)c([N+](=O)[O-])c1 (configuration not stated),21,8,-102*,6,-16
Cc1ccc(S(=O)(=O)NCCc2nnc3ccc(SCC(=O)Nc4ccc(OC(F)(F)F)cc4)nn23)cc1,1,0,/,-2,2
Cc1sc2nc(C(C)C)nc(SCC(=O)N3CCN(C(=O)c4ccco4)CC3)c2c1C,-7,1,17,-9,27
CCCCCCCCCc1ccc(OCCOCCO)cc1,/,/,/,/,11
C=CCN1C=C/C(=C\C=C(C#N)C#N)c2ccccc21,-26,7,?,-3,-19
COc1ccc(NC(=O)CCCn2nc(C)c3c(C)n(-c4ccccc4)nc3c2=O)cc1OC,-53*,0,-5,-2,-1
Cc1ccc(Cl)cc1N1CCN(CC(O)COC(C)C)CC1 (configuration not stated),4,4,-79*,-2,-14
Cc1ccc(-n2nc(C)c(C(=O)NCCCN3CCN(c4ccccc4F)CC3)c2-n2cccc2)cc1,-47*,22,/,-4,-4
COc1ccc(C(CNC(=O)c2cc3c(s2)CCC(C)C3)N2CCCC2)cc1 (configuration not stated),18,4,-105*,1,-24
